IL1B secr inh: inhibitors of inflammasome signaling (IL-1 beta secretion); activity change, % at 57.5 µM; THP-1 LPS/ATP IL-1B secretion, AlphaLISA, 16 h; stronger effect = lower value; 360,000 compounds, 4.7% hits; in the data active = activity change below about -50%; inconclusive = mostly about -30% to -49%
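THP-1 cells pretreated 1 hr with compounds (up to 57.5 uM final), then stimulated with LPS (250 ng/mL final) plus ATP (1.25 mM final); secreted IL-1B measured by AlphaLISA after 16 hr, decreased signal indicating inhibition.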
TDP1 cell CPT: growth inhibition of DT40 Tdp1-/-;hTDP1 cells with camptothecin (screen for TDP1 inhibitors); chicken DT40 Tdp1-/-;hTDP1 cells + 20 nM CPT, ATP luminescence, 48 h; Potency, µM (series often up to 46.2 µM), inactives show top-dose activity change, negative = growth inhibition, hits mostly inhibitors; 420,000 compounds, 12% hits; AID 686979; also: potency is read from the fitted curve at half-maximal effect; nearly all actives have a fitted effect of over 55% in size
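Cell growth measured by CellTiter-Glo luminescence after a minimum 48 h, 37 C compound exposure with 20 nM CPT in Tdp1-knockout DT40 cells stably expressing hTDP1, seeded 400/well; qHTS titration format.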
HT1080 IDH1KD tx: HT-1080 IDH1 knockdown cell toxicity (counter line). AID 686971. Potency, µM (highest dose often 46.1 µM), for inactives: top-dose activity, negative = toxicity, most hits filed as cytotoxic. 360,000 compounds, 2% hits. HT-1080 IDH1 knockdown viability, ATP luminescence, 48 h;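 also: potency is read from the fitted curve at half-maximal effect; 0% = DMSO wells and -100% = cell-free medium wells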
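Cytotoxicity counter-line: IDH1KD HT-1080, 48 h, CellTiter-Glo. Curves classed by r2, magnitude and activity.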
DT40 TDP1 no CPT: qHTS for Inhibitors of human tyrosyl-DNA phosphodiesterase 1 (TDP1): qHTS in cells in absence of CPT | DT40 Tdp1-/- hTDP1 cells, no CPT, ATP luminescence, 48 h | Potency, µM (series often up to 46.2 µM), without a hit: at the highest dose activity change, negative = growth inhibition, hits mostly inhibitors | 420,000 compounds, 15% hits | AID 686978, 2013; also: potency is read from the fitted curve at half-maximal effect; nearly all actives have a fitted effect of over 55% in size
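Camptothecin absent (DMSO only). Human TDP1-complemented DT40 knockout cells, 400 cells/well, 37 °C for minimum 48 hr; ATP measured via CellTiter-Glo, 30 min dark incubation, luminescence.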
HT1080-NT tox: kills 2HG-producing HT-1080-NT fibrosarcoma cells. AID 686970. 360,000 compounds, 1.6% hits. Potency, µM (doses to about 46.1 µM), inactives show at the top dose activity, negative = less viability, most hits filed as cytotoxic. HT-1080-NT fibrosarcoma viability, CellTiter-Glo ATP luminescence, 48 h;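 also: NT is the 2HG producing partner of a matched IDH1 knockdown line; potency is read from the fitted curve at half-maximal effect; 0% = DMSO-treated cells and -100% = media-only wells without cells; nearly all actives have a fitted effect of over 55% in size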
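Luminescent CellTiter-Glo readout after 48 hours of compound exposure at 37 degrees C defined viability of HT-1080-NT cells. Activity was normalized to DMSO wells and cell-free media wells; concentration-response curves were fitted and assigned curve classes.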
Starred values were filed as active, the others as inactive; u = inconclusive; x = no result shown. Most compounds without a hit are left out; they make up all but 19% or so of the library. Unless noted, calls follow the shape of the dose curve; as a rule, active = well fitted curve in the direction sought with a large enough effect; inconclusive = small, poorly fitted or top-dose-only effect, or another doubt; inactive = no such curve, though single readings can be large; an effect the other way counts as inactive or inconclusive. Unless noted, % is scaled to controls: 0 for no effect and ±100 for the full control effect.

SMILES	IL1B secr inh	TDP1 cell CPT	HT1080 IDH1KD tx	DT40 TDP1 no CPT	HT1080-NT tox
NC(=O)C1(N2CCCCC2)CCN(Cc2ccccc2)CC1	-20	-14%	7%	-14%	-1%
OCCOc1ccccc1	-7	7%	-1%	-2%	6%
Cc1ccc(/C=C2\C(=O)NC(=S)N(c3cccc(F)c3)C2=O)o1	15	18µM*	6%	u	6%
Cc1nnc(NC(=O)c2cccn(Cc3ccccc3F)c2=O)s1	x	3%	x	-1%	x
Cc1nn(CCC#N)c2c1P(=S)(N1CCCC1)OC(c1ccc(F)cc1)=N2 (stereo not drawn)	13	29µM*	3%	u	-1%
O=C(Nc1ccc(Cl)c(C(F)(F)F)c1)c1ccc2c(c1)CCN2S(=O)(=O)c1ccccc1	x	9.2µM*	x	9.2µM*	x
Cc1nc2ccccc2c(=O)n1-c1ccccc1[N+](=O)[O-]	-11	1%	2%	-16%	-2%
O=C1NC(=O)C(CCc2ccncc2)(Cc2ccc(OCc3ccccc3)cc2)C(=O)N1	-4	9%	4%	-6%	6%
CC12CCC(O)CC1CCC1C2CCC2(C)C(C3=CC(=O)OC3)CCC12O (stereo not drawn)	-65*	u	1.2µM*	u	1.5µM*
COC(=O)C1=C(c2ccc(-c3ccccc3)c(F)c2)C[C@@H]2CC[C@H]1N2C(=O)N1CCC(C)CC1	20	7.3µM*	u	4.6µM*	u
Cc1ccc(-n2nc3c(N4CCC(C(=O)NCCc5ccccc5)CC4)nnc(C)c3c2C)cc1	x	4.6µM*	x	5.8µM*	x
Cc1cccc(N/N=C/c2c(O)[nH]c(=S)[nH]c2=O)c1	24	9%	-20%	-4%	-11%
N#CC1c2ccccc2C=CN1C(=O)c1ccc(N(CCCl)CCCl)cc1 (stereo not drawn)	u	23µM*	-16%	18µM*	-9%
CN(C(=O)Oc1cccc2cccnc12)c1ccccc1	1	0%	4%	-7%	8%
Cn1c(=O)c2c(-c3ccccc3)n3c(c2n(C)c1=O)C(c1cc(Cl)ccc1O)Nc1ccccc1-3 (stereo not drawn)	x	9.2µM*	x	15µM*	x
CCOC(=O)N1CCN(C(=O)Cn2ncc3c4ccccc4n(Cc4ccc(F)cc4)c3c2=O)CC1	x	1.6µM*	x	1.8µM*	x
COc1cc2c(cc1O)CCNC2C (stereo not drawn)	x	2%	x	0%	x
O=C1C2CCCN2C(c2cccnc2)N1c1cccc(Cl)c1 (stereo not drawn)	-1	u	-20%	u	-4%
Cc1cc(O)c2c(c1)C(=O)c1cc(O)cc(O)c1C2=O	-13	18µM*	-22%	21µM*	-30%
CCOC(=O)CSc1ccc(C(=O)N2CCC3(CC2)OCCO3)cc1[N+](=O)[O-]	11	-8%	0%	22%	1%
Cc1ccccc1-n1c(CNc2ccccc2)nc2ccccc2c1=O	11	u	u	u	-2%
C[C@H](CO)N1C[C@H](C)[C@@H](CN(C)S(=O)(=O)c2cccs2)Oc2ccc(NC(=O)Nc3ccc(C(F)(F)F)cc3)cc2C1=O	-2	16µM*	-61%	18µM*	u
O=C(C(=C1N(Cc2ccc(Cl)nc2)CCN1Cc1ccc(Cl)nc1)[N+](=O)[O-])C(Cl)Cl	-71*	u	-1%	16µM*	-2%
COc1ccccc1-n1c(-c2cccs2)nc2ccccc2c1=O	63	15µM*	6%	13µM*	0%
CCC1CO/C(=C(\C(Cl)=C(Cl)Cl)[N+](=O)[O-])N1Cc1ccc(Cl)nc1 (stereo not drawn)	64	-16%	13%	2%	18%
CN1C(=O)N(C)C(=O)C2(Cc3cc(NC(=O)c4ccccc4)ccc3N3CCCC32)C1=O (stereo not drawn)	17	-1%	0%	8%	-3%
COc1ccc(C(CNC(=O)Cc2ccc(Cl)c(Cl)c2)N(C)C)cc1 (stereo not drawn)	-51*	u	-11%	u	-19%
C[C@H](CO)N1C[C@H](C)[C@H](CN(C)S(=O)(=O)c2ccc(Cl)cc2)OCc2ccccc2-c2c(n(C)c3ccccc23)C1=O	-15	26µM*	u	9.2µM*	u

Source: PubChem BioAssay
